# An excerpt weighted towards active compounds, which were near 6.9% of everything screened.
# L3MBTL1 block = L3MBTL1 (human) inhibition. Q9Y468. AlphaScreen L3MBTL1–H3K9me1 peptide binding. Potency, µM (series often up to 57.1 µM), without a hit: top-dose activity, negative = inhibition, hits mostly inhibitors. 230,000 tested, 0.66% active. AID 485360; note: % is set by controls: 0 for no effect and ±100 for the full control effect; nearly all actives have a fitted effect of over 60% in size
#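 AlphaScreen assay: L3MBTL1 (50 nM final) was preincubated 30 min at room temperature with biotinylated H3(1-15)K9me1 peptide (75 nM final), then 30 min with library compounds; streptavidin donor and nickel chelate acceptor beads (10 ug/mL final) added, 30 min dark.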
# VDR inhibitor = vitamin D3 receptor (human) inhibition. Potency, µM, for the others: max response, negative = inhibition, most hits filed as inhibitors. VDR-SRC2-3 peptide fluorescence polarization, 2 h. P11473. 400,000 tested, 0.93% active. AID 504847; note: % is set by controls: 0 for no effect and ±100 for the full control effect
# Target sequence (P11473 whole entry, looked up): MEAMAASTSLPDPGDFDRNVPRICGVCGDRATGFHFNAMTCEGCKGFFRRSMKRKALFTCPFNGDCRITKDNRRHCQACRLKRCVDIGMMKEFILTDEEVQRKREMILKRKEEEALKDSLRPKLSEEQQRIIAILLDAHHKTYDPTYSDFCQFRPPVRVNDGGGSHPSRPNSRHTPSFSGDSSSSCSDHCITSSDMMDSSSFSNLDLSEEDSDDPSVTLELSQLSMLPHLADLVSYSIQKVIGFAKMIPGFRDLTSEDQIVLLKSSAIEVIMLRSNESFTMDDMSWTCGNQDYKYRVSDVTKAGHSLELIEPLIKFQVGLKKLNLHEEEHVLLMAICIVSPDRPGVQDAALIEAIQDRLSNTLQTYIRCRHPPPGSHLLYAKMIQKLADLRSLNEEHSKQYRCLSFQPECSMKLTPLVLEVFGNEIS
#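 VDR–SRC2-3 interaction, FP format. Cmpds 23 nl via pintool, brief spin, 2 h ambient incubation.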
# HP1b chromo inh = inhibitors of HP1-beta chromodomain binding to methylated histone tails | AlphaScreen HP1-beta / biotin-H3K9me3 peptide binding | Potency, µM (highest dose often 114 µM), for the others: at the highest dose activity change, negative = inhibition, usual class: inhibitors | 390,000 tested, 0.56% active; note: nearly all actives have a fitted effect of over 70% in size
# Target sequence (P83916 whole entry, looked up): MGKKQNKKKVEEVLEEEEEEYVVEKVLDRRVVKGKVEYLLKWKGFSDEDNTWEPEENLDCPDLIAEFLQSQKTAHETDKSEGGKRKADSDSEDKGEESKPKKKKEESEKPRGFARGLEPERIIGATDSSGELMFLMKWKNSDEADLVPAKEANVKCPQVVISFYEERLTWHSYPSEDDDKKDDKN
#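 HP1-beta protein (50 nM final) preincubated 30 min at room temperature with biotinylated H3(1-18)K9me3 peptide (50 nM) in PBS pH 7.4, 0.01% Tween-20, then compound added for 30 min. AlphaScreen streptavidin donor/nickel chelate acceptor beads (10 ug/mL final), 30 min dark, luminescence read.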
# JMJD2A Tudor = JMJD2A Tudor domain (human) inhibition | AID 504339 | Potency, µM (titrated, usually from 114 µM), inactives show at the highest dose activity change, negative = inhibition, actives largely listed as inhibitors | O75164 | AlphaScreen JMJD2A-Tudor / H3K4me3 peptide binding | 390,000 tested, 4.4% active; note: % is set by controls: 0 for no effect and ±100 for the full control effect; nearly all actives have a fitted effect of over 50% in size
# PLK1 PBD inh = PLK1 (human) polo-box domain binding inhibition | Potency, µM, without a hit: max response, negative = inhibition, usual class: inhibitors | P53350 | Plk1 PBD binding of FITC phosphopeptide, fluorescence polarization | 360,000 tested, 2.8% active; note: series mostly up to about 57 µM; % is set by controls: 0 for no effect and ±100 for the full control effect; nearly all actives have a fitted effect of over 65% in size
# BAZ2B block = BAZ2B (human) inhibition. AlphaScreen BAZ2B-H3K14Ac peptide displacement. Potency, µM (titrated, usually from 114 µM), inactives show at the highest dose activity change, negative = inhibition, most hits filed as inhibitors. 360,000 tested, 4.4% active; note: % is set by controls: 0 for no effect and ±100 for the full control effect; nearly all actives have a fitted effect of over 60% in size
#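 Complex of BAZ2B and biotin-H3K14Ac (50 nM apiece) forms over 30 min at RT, then faces library compounds up to 110 uM for another 30 min; AlphaScreen beads added, 20 min dark incubation, luminescence read.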
# * hit, by the source's call; ? = inconclusive; . = not tested or not shown; [ ] = remark or other dose. Calls come from the whole dose curve; as a rule, active = well fitted curve in the direction sought with a large enough effect; inconclusive = small, poorly fitted or top-dose-only effect, or another doubt; inactive = no such curve, though single readings can be large; an effect the other way counts as inactive or inconclusive. Potency is the fitted concentration of half-maximal effect.
SMILES,L3MBTL1 block,VDR inhibitor,HP1b chromo inh,JMJD2A Tudor,PLK1 PBD inh,BAZ2B block
CCOC(=O)C(Cc1ccccc1)C(=O)Nc1ccc(N(CC)CC)cc1 (stereo not drawn),-26%,-8%,?,50µM*,-1%,?
CCOc1ccc(CCNC(=O)c2ccc3c(c2)N(Cc2ccccc2F)C(=O)c2ccccc2S3=O)cc1OCC (stereo not drawn),.,2%,11%,-25%,.,?
Cc1ccc(/C=C/C(=O)Nc2ccncc2)o1,2%,-2%,-20%,?,-20%,1%
Cc1nn(C)c(C)c1S(=O)(=O)N1CCCC(C(=O)NC2CCCCCC2)C1 (stereo not drawn),0%,?,9%,-22%,27µM*,-3%
Cc1ccc(S(=O)(=O)N(CCC(=O)O)Cc2ccc(Cl)cc2)cc1,.,3%,28%,-7%,-2%,8%
Cc1nn(-c2ccccc2)c(-n2cccc2)c1C(=O)N1CCN(c2ccccc2)CC1,.,22%,17%,-11%,.,-29%
CCCN(CCC)CCNC(=O)C(NS(=O)(=O)c1ccc2c(c1)CCC(=O)N2)c1ccccc1 (stereo not drawn),5%[11.4 µM],4%,42%,-11%,-10%,-1%
CN(C)c1ccc(CNC(=O)c2cccn2-c2nnc(N3CCCCC3)s2)cc1,.,0%,-3%,?,.,40µM*
COc1ccc(S(=O)(=O)N2CCN(c3ccccc3F)CC2)cc1-c1noc(C)n1,.,5%,85%,-14%,.,56µM*
CCN(C(=O)c1cc2c(s1)-c1c(C)cccc1OC2)c1ccccc1F,.,-16%,210%,189%,.,134%
CC(/C=C/c1ccc(N(C)C)cc1)=N\N=C(/N)SC1CC(=O)N(c2ccc(C(=O)O)cc2)C1=O (stereo not drawn),-7%,-21%,?,32µM*,-20%,50µM*
C#CCOCCOCCOCCNc1nc(N2CCN(C(=O)[C@H](CCC(=O)O)n3cc(C(N)CO)nn3)CC2)nc(N2CCN(C(=O)[C@H](CCC(=O)O)n3cc(C(N)CC(C)C)nn3)CC2)n1 (stereo partly drawn),.,.,.,.,.,20µM*
Cc1nn2c(-c3ccc(Cl)cc3Cl)nnc2s1,-3%,-9%,18%,-3%,-6%,-4%
O=C(CSc1nnc(-c2ccncc2)n1Cc1ccccc1)Nc1nccs1,3%,-3%,1%,89µM*,-3%,15%[57.1 µM]
O=C(Nc1cc(Br)c(O)c(Br)c1)c1cccc(NC(=O)c2ccco2)c1,-10%,0%,9%,-29%,-17%,50µM*
COc1cc(/C=C2\SC(N)=NC2=O)cc(OC)c1,7%,?,22%,?,13µM*,-1%
Cc1ccc(NC(=S)c2nc3ccccc3s2)cc1,?,4%,?,?,-15%,8.9µM*
Cc1nn(-c2cccc(C(F)(F)F)c2)c(Cl)c1/C=N/Nc1cccc(C(=O)O)c1,-9%,?,-24%,?,24µM*,?
O=C(O)Cc1ccc(N=Nc2c(O)c(C(=O)O)cc3ccccc23)cc1,25µM*,?,50µM*,56µM*,?,28µM*
Cc1ccc(NC(=O)CCn2c(=O)c3cccn3c3ccccc32)c(Cl)c1,.,-4%,26%,-28%,.,-19%
CCOc1ccc2c(c1)[C@@H]1C=CC[C@@H]1[C@H](c1ccccc1Cl)N2,.,6%,?,45µM*,.,28µM*
CC(=O)c1ccc2c(c1)C1C=CCC1C(C(=O)O)N2 (stereo not drawn),1.3µM*,-16%,20µM*,6.3µM*,7.5µM*,6.3µM*
CCOC(=O)Cn1c(=O)c2c(nc(Br)n2Cc2ccccc2Cl)n(C)c1=O,-3%,4%,53%,-5%,-1%,6%
CN(C)c1ncc2ncc(=O)n(Cc3cccs3)c2n1,.,-14%,.,.,.,.
O=C(Nc1ccccc1)Nc1ccc(O)c2ccccc12,.,50µM*,?,?,?,.
SMILES,L3MBTL1 block,VDR inhibitor,HP1b chromo inh,JMJD2A Tudor,PLK1 PBD inh,BAZ2B block
COc1ccc(NC(=O)N2CCN(S(C)(=O)=O)CC2)cc1,-1%[11.4 µM],?,6%,?,27µM*,-35%
FC(F)(F)c1ccccc1-c1ccc2ncnc(NCc3cccs3)c2c1,.,-26%,.,.,.,.
C/C(=N\NC(=O)C1COc2ccccc2O1)c1ccccn1 (stereo not drawn),?,5%,31%,50µM*,-9%,25µM*
O=C(Nc1ccc2nc3n(c(=O)c2c1)CCCCC3)c1cc([N+](=O)[O-])ccc1F,.,-15%,37%,-9%,-3%,19%
Cc1ccc(C(=O)Oc2cc(-c3ccccc3)no2)cc1,.,3%,35%,5%,-15%,-2%
CCOc1ccc(NC(=O)Cn2c(=O)n(CCCCC(=O)NCCc3ccc(Cl)cc3)c(=O)c3ccccc32)cc1,.,-7%,1%,-6%,.,-12%
CCOc1ccc(C2C(C(=O)Nc3ccccc3)=C(C)N=c3s/c(=C/c4cccc(OCC(=O)O)c4)c(=O)n32)cc1 (stereo not drawn),35µM*,-24%,9%,?,?,?
COc1ccc(-n2nc(C(=O)Nc3cc(OC)c(OC)c(OC)c3)c(=O)n(C)c2=O)cc1,.,1%,25%[57 µM],-18%,.,-4%
Cc1nc2cc(NCc3ccccc3O)ccc2n1Cc1ccccc1,-15%,?,?,32µM*,3.4µM*,20µM*
O=C(NCCCn1ccnc1)c1ccco1,4%,8%,9%,?,-10%,?
CCOC(=O)c1cc(-c2ccccc2)nn1CC1CC(c2cccnc2)=NO1 (stereo not drawn),.,-6%,30%,-9%,2%,.
COC(=O)c1cccc(-n2c(C)cc(C=O)c2C)c1,-5%,1%,3%,-23%,-1%,?
O=C1N/C(=N/N=C/c2ccco2)SC1Cc1ccccc1 (stereo not drawn),4%,-19%,34%,-9%,-2%,-19%
Nc1ccccc1C(=O)NC1CCCNC1=O (stereo not drawn),.,-25%,34%,-6%,-11%,.
COc1cccc(NC(=O)CN(C)CC(=O)Nc2ccc(Cl)cc2[N+](=O)[O-])c1,-10%,-10%,?,?,3%,50µM*
Cc1ccc(-n2nnnc2-c2cccc(C)c2)cc1,42%,-10%,34%,23%,-2%,17%
COc1ccc(-n2nc(C(=O)Nc3cc(C)ccn3)c3c4ccccc4n(C)c3c2=O)cc1,.,-10%,24%,-1%,.,.
COc1cccc(N2CCN(C(=O)/C=C/c3ccco3)CC2)c1,-29%,-10%,-9%,-13%,4%,50µM*
O=C(/C=C/c1cccs1)NC(=S)Nc1ccccc1,-21%,-10%,2%,?,-12%,32µM*
